Results published in the supplement of paper PMC12350171.
Where a name gives a salt, the structure may show the parent alone. Unmarked numbers belong to inactive results.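 How the source made its calls: active = normalised median growth AUC below 0.1 of DMSO control; inactive = AUC 0.1 or higher.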

How the values were obtained:
Experiment in all cases: growth AUC normalised to DMSO control (median) (fraction of control); higher = less growth inhibition, active = hit call of the paper
Details in all cases: 20 µM
P. vulgatus RND KO = test system: P. vulgatus RND KO
Method in brief: (§1)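 In 96-well plates of mGAM seeded at OD578 0.01, strains that had been passaged twice overnight without oxygen were exposed to approved-drug library compounds at 20 μM with 1% DMSO. Hourly OD578 readings were taken for 24 h in an anaerobic incubator. The trapezoidal-rule area under the curve, with curves truncated at entry into stationary phase, was expressed relative to same-plate vehicle wells as the median of three biological replicates.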

P. vulgatus WT = test system: P. vulgatus WT
Method in brief: as §1

[1] = test system: S. enterica typhimurium WT
Method in brief: as §1

[2] = test system: S. enterica typhimurium tolC KO
Method in brief: as §1
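Further: active when median AUC fell below 0.1.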

SMILES	growth AUC normalised to DMSO control (P. vulgatus RND KO)	growth AUC normalised to DMSO control (P. vulgatus WT)	growth AUC normalised to DMSO control [1]	growth AUC normalised to DMSO control [2]
CCOc1ccc2nc3cc(N)ccc3c(N)c2c1 [Ethacridine lactate]	0.999	0.961	0.991	0.977
CCCC(CCC)C(=O)O[C@H]1C[C@H]2CC[C@@H](C1)[N+]2(C)C [Anisotropine Methylbromide]	1.09	1.12	0.997	0.994
COCC1=C(C(=O)OC(C)OC(=O)OC(C)C)N2C(=O)[C@@H](NC(=O)/C(=N\OC)c3csc(N)n3)[C@H]2SC1 (stereo partly drawn) [Cefpodoxime proxetil]			0.853	0.338
CNCc1cc(-c2ccccc2F)n(S(=O)(=O)c2cccnc2)c1 [Vonoprazan]	1.02	1.04	1	0.995
CO/N=C(\C(=O)N[C@@H]1C(=O)N2C(C(=O)[O-])=C(C[n+]3ccn4ncccc43)CS[C@H]12)c1nsc(N)n1 [Cefozopran hydrochloride]		0.128	0.0996 (active)	0.1
CC(C)c1ccc2oc3nc(N)c(C(=O)O)cc3c(=O)c2c1 [Amlexanox]	1.02	1.01	0.996	0.971
CC(C)c1cc2c(cc1S(=O)(=O)O)[C@@]1(C)CCC[C@@](C)(C(=O)O)[C@@H]1CC2 [Ecabet sodium]	1.01	1.02	1.01	0.988
CC1(C)S[C@@H]2[C@H](NC(=O)[C@H](N)c3ccccc3)C(=O)N2[C@H]1C(=O)O [Ampicillin sodium salt]			0.773	0.112
Cn1nnnc1SCC1=C(C(=O)O)N2C(=O)[C@@H](NC(=O)[C@H](O)c3ccccc3)[C@H]2SC1 [Cefamandole sodium salt]	0.204		0.0103 (active)	0.00496 (active)
CC/C=C(\C(=O)N[C@@H]1C(=O)N2C(C(=O)OCOC(=O)C(C)(C)C)=C(COC(N)=O)CS[C@H]12)c1csc(N)n1 [Cefcapene pivoxil hydrochloride monohydrate]			1.03	0.159
CC(=O)Oc1ccccc1C(=O)Nc1ncc([N+](=O)[O-])s1 [Nitazoxanide]	0.0128 (active)	0.0145 (active)	0.922	0.414
CC[C@H]1OC(=O)C[C@@H](O)[C@H](C)[C@@H](O[C@@H]2O[C@H](C)[C@@H](O[C@H]3C[C@@](C)(O)[C@@H](O)[C@H](C)O3)[C@H](N(C)C)[C@H]2O)[C@@H](CC=O)C[C@@H](C)C(=O)/C=C/C(C)=C/[C@@H]1CO[C@@H]1O[C@H](C)[C@@H](O)[C@@H](OC)[C@H]1OC [Tylosin]	0.015 (active)	0.0123 (active)	0.997	0.721
CNCC[C@@H](Oc1cccc2ccccc12)c1cccs1 [(R)-Duloxetine hydrochloride]	1.02	0.993	0.999	0.929
Cc1ccc(O)c([C@H](CCN(C(C)C)C(C)C)c2ccccc2)c1 [Tolterodine tartrate]	1.01	1.01	1	0.971
CCOc1nc2cccc(C(=O)OCc3oc(=O)oc3C)c2n1Cc1ccc(-c2ccccc2-c2noc(=O)[nH]2)cc1 [Azilsartan medoxomil]	0.988	0.962	1	0.998
CC1(C)O[C@@H]2C[C@H]3[C@@H]4CCC5=CC(=O)C=C[C@]5(C)[C@H]4[C@@H](O)C[C@]3(C)[C@]2(C(=O)CO)O1 [Desonide]	0.783	0.993	0.996	1
O=C(CCCl)NCc1ccccc1 [Beclamide]	0.972	0.966	1.01	0.974
C/C(=C1\CCOC(=O)S1)N(C=O)Cc1cnc(C)nc1N [Cycotiamine]	1.01	1.07	0.995	1
CN(C)c1cc(NC(=O)CNC(C)(C)C)c(O)c2c1C[C@H]1C[C@H]3[C@H](N(C)C)C(=O)C(C(N)=O)=C(O)[C@@]3(O)C(=O)C1=C2O [Tigecycline]	0.987	0.997	0.995	0.997
